{"source": "PubChem BioAssay (NCATS)", "key": {"[1]": {"system": "Zika virus NS2B-NS3 protease (unlinked complex)", "assay": "Primary screen GU Rhodamine qHTS for Zika virus inhibitors: Unlinked NS2B-NS3 protease assay (AID 1347159); further: nearly all actives have a fitted effect of over 60% in size", "method_in_brief": "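Buffer 10 mM Tris-HCl pH 8.0, 0.01% Tween 20. Unlinked protease 25 nM; compound preincubation 15 min, RT, protected from light. Substrate Rhod110, 1.5 microM; ~15% conversion in 15 min.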"}, "[2]": {"system": "Zika virus NS2B-NS3 protease (linked construct)", "assay": "Primary screen NINDS Rhodamine qHTS for Zika virus inhibitors (AID 1347160); further: nearly all actives have a fitted effect of over 55% in size", "settings": "outcome: at 57.1 µM (top of the series)", "method_in_brief": "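Aprotinin served as in-plate control. Conditions: 25 nM linked NS2B-NS3, pH 8.0 Tris buffer, titrated compounds, 15 min preincubation and 15 min reaction with 1.5 microM Rhod110 substrate at room temperature.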"}, "[3]": {"biological_target": "Lysine-specific demethylase 5B (Homo sapiens) (UniProt Q9UGL1)", "sequence (Q9UGL1 whole entry, looked up)": "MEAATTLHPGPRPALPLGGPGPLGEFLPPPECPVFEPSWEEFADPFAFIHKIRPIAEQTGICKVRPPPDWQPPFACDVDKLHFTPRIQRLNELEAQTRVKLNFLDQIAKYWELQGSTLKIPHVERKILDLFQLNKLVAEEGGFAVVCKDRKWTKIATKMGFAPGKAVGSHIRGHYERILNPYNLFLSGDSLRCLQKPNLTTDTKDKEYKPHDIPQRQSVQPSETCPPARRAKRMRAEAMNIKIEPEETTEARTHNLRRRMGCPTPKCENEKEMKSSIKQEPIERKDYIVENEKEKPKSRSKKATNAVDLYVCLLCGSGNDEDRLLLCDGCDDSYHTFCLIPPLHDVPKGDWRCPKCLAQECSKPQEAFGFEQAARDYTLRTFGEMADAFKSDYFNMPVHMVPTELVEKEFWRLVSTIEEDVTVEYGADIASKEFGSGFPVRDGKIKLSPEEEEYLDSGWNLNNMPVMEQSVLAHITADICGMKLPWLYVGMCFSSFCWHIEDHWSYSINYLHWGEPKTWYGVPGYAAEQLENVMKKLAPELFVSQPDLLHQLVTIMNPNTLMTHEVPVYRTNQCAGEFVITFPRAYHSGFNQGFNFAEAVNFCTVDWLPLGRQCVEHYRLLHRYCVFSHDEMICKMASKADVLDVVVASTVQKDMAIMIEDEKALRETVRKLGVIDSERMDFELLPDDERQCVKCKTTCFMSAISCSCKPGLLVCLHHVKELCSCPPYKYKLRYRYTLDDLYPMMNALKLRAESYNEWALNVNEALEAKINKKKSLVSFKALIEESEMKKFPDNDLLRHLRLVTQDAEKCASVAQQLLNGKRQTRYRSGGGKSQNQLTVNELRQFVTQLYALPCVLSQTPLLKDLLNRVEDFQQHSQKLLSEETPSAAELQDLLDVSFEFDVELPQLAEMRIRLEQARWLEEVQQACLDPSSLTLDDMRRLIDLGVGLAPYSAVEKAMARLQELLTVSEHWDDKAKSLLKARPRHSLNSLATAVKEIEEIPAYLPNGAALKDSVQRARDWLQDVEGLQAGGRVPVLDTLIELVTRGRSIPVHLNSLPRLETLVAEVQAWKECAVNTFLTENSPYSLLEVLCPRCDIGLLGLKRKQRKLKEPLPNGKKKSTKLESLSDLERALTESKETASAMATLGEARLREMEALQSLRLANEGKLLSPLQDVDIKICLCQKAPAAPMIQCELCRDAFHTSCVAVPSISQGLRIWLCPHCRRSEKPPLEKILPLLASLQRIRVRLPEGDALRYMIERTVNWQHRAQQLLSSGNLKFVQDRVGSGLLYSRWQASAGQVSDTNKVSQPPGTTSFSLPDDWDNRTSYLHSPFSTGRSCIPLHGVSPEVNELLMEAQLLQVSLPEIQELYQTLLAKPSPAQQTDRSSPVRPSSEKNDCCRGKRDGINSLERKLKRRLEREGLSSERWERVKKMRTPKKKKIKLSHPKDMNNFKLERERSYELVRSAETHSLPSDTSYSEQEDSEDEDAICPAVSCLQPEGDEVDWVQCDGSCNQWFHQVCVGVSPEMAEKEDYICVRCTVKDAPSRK", "assay": "Optimization screen for KDM5B Histone Demethylases FDH coupled qHTS against the LOPAC library (AID 1347166)", "method_in_brief": "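KDM5BDeltaAP (200nM final) in 50mM HEPES pH 7.5, 0.01% Tween-20 was preincubated with compound for 10 min at room temperature. A substrate mix of 12.5uM H3K4Me3, 25uM a-ketoglutarate, ascorbate, Fe2+, NAD+ and formaldehyde dehydrogenase was then added. NADH fluorescence (340/450 nm) was read initially and after 30 min.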"}, "[4]": {"assay": "Confirmatory screen NINDS Rhodamine qHTS for Zika virus inhibitors (AID 1347161); further: nearly all actives have a fitted effect of over 60% in size; further: potency means the concentration at half of the fitted maximal effect", "method_in_brief": "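qHTS dose-response: 25 nM linked protease, pH 8.0 Tris/Tween buffer, cpd titration, 15 min RT preinc, 1.5 microM Rhod110 peptide, 15 min reaction (~15% conversion), Ex480/Em540; 4-parameter Hill fit.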"}, "[5]": {"assay": "Vero cells viability qHTS for Zika virus inhibitors (AID 1347167); further: potency means the concentration at half of the fitted maximal effect", "method_in_brief": "(§1)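 To flag cytotoxic protease inhibitors, viability is measured by ATP-dependent luminescence (CellTiter Glo) after cells attached overnight receive compound for 24 to 48 hours in DMEM with 4% FBS.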"}, "[6]": {"assay": "HepG2 cells viability qHTS for Zika virus inhibitors (AID 1347168)", "method_in_brief": "as §1"}, "[7]": {"assay": "Tertiary RLuc qRT-PCR qHTS assay for Zika virus inhibitors (AID 1347169)", "method_in_brief": "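Orthogonal cell-based infection assay using recombinant ZIKV-RLuc (Cambodian) in Vero cells; compound added prior to virus at MOI 1-2. Incubation lasts 48-72 hrs at 37 degrees C before live-cell Renilla substrate is added and luminescence measured.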"}, "[8]": {"system": "Zika virus NS2B-NS3 protease (linked construct)", "assay": "384 well plate NINDS Rhodamine confirmatory qHTS for Zika virus inhibitors (AID 1347164)", "method_in_brief": "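Compounds are incubated about 15 minutes with linked protease (5, 30 or 60 nM final). Rhodamine 110-tagged Ac-LKRR substrate (10 microM final) is added and fluorescence measured after 25 minutes.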"}, "[9]": {"system": "Zika virus NS2B-NS3 protease (linked)", "assay": "384 well plate NINDS AMC confirmatory qHTS for Zika virus inhibitors (AID 1347163)", "description": "Description: Assay Submitters (PI): Avindra Nath, Ph.D., National Institute of Neurological Disorders and Stroke (NINDS), Bethesda, MD Radhakrishnan Padmanabhan, Ph.D., Georgetown University (GU), Washington D.C. Zika Virus causes congenital defects, including microcephaly and is associated with Guillain-Barre syndrome, eningoencephalitis and myelitis in infected adult. […] Using a target-based approach, we hope to establish a screening paradigm to uncover novel, cell-active NS2B-NS3 protease (Zika Virus) specific inhibitors from NCATS' collection of small molecules using qHTS. […] Four assay panel was created to identify potential Zika Virus inhibitors. Namely, (1) GU unlinked NS2B-NS3 AMC tagged protease qHTS, (2) GU unlinked NS2B-NS3 Rhodamine tagged protease qHTS, (3) NINDS linked NS2B-NS3 AMC tagged protease qHTS, (4) NINDS linked NS2B-NS3 Rhodamine tagged protease qHTS. […]\n384-well NINDS AMC Assay The protease was diluted to 7.5 nM, 40.9 nM, or 82 nM in assay buffer and dispensed into a 96-well PCR plate (Applied Biosystems); 20 or 22 microL was transferred to a black 384-well assay plate (final protease concentration of 5 nM, 30 nM, or 60 nM, respectively). […] After 25 minutes, the fluorescence intensity (excitation: 355 nm, emission: 460 nm) was measured and normalized to no-enzyme and no-inhibitor controls. […]"}}, "note": "Inconclusive results are not listed. Where a call stands in place of a potency, no number is given. Calls of active or inactive are those of the source. The call rests on the fitted dose curve; in most records, active means well fitted curve in the direction sought with a large enough effect; inconclusive means small, poorly fitted or top-dose-only effect, or another doubt; inactive means no such curve, though single readings can be large; an effect the other way counts as inactive or inconclusive. Numbered stars: 1 amine (or outer) side, 2 acyl side, 3 side chain; on linkers, the order of the positions; unused ones are H or OH. Bridge positions count the residues as written; N and C are the ends. Square brackets hold non-standard residues; d marks the D form. Peptide text beside a SMILES is read from it. I, II: the chains in the order shown. Actinocin(9to1) = Cc1c2oc3c(C)ccc(C(=O)[*:1])c3nc-2c(C(=O)[*:2])c(N)c1=O; NMeV = CN[C@H](C(=O)O)C(C)C; Sar = CNCC(=O)O"}
{"smiles": "Cc1ccc(C(=O)C(C)CN2CCCCC2)cc1", "note": "(configuration not stated)", "values": [{"measurement": "outcome", "setting": "[1]", "result": "inactive"}, {"measurement": "outcome", "setting": "[2]", "result": "inactive"}]}
{"smiles": "CCCC1O[C@@H]2C[C@H]3[C@@H]4CCC5=CC(=O)C=C[C@]5(C)[C@H]4[C@@H](O)C[C@]3(C)[C@]2(C(=O)CO)O1", "note": "(some centres not stated)", "values": [{"measurement": "outcome", "setting": "[3]", "result": "inactive"}]}
{"smiles": "Cc1c2oc3c(C)ccc(C(=O)N[C@@H]4C(=O)N[C@H](C(C)C)C(=O)N5CCC[C@H]5C(=O)N(C)CC(=O)N(C)[C@@H](C(C)C)C(=O)O[C@@H]4C)c3nc-2c(C(=O)N[C@@H]2C(=O)N[C@H](C(C)C)C(=O)N3CCC[C@H]3C(=O)N(C)CC(=O)N(C)[C@@H](C(C)C)C(=O)O[C@@H]2C)c(N)c1=O", "note": "(I: T[dV]P[Sar][NMeV] / II: T[dV]P[Sar][NMeV]; ester I:1-I:C, II:1-II:C; linker I:N-II:N via Actinocin(9to1))", "values": [{"measurement": "Potency", "setting": "[4]", "result": "inactive"}, {"measurement": "Potency", "setting": "[5]", "result": "inactive"}, {"measurement": "Potency", "setting": "[6]", "result": "inactive"}, {"measurement": "Potency", "setting": "[7]", "result": "0.165 µM (active)"}]}
{"smiles": "CN1C2CCC1CC(OC(=O)c1c[nH]c3ccccc13)C2", "note": "(configuration not stated)", "values": [{"measurement": "outcome", "setting": "[3]", "result": "inactive"}]}
{"smiles": "O=C(O)c1cc2cc(Cc3cccnc3)ccc2o1", "values": [{"measurement": "outcome", "setting": "[3]", "result": "inactive"}]}
{"smiles": "CC[C@H](C)C(=O)O[C@H]1CCC=C2C=C[C@H](C)[C@H](CC[C@@H]3C[C@@H](O)CC(=O)O3)[C@H]21", "values": [{"measurement": "outcome", "setting": "[3]", "result": "inactive"}]}
{"smiles": "N[C@H](CO)C(=O)O", "values": [{"measurement": "outcome", "setting": "[3]", "result": "inactive"}]}
{"smiles": "C1CCc2nnnn2CC1", "values": [{"measurement": "outcome", "setting": "[3]", "result": "inactive"}]}
{"smiles": "CC(C)COC(=O)OCN1C(=O)CN(CCN2CC(=O)N(COC(=O)OCC(C)C)C(=O)C2)CC1=O", "values": [{"measurement": "outcome", "setting": "[3]", "result": "inactive"}]}
{"smiles": "CC(C)C[C@H]1C(=O)N2CCC[C@H]2[C@]2(O)O[C@](NC(=O)[C@@H]3C=C4c5cccc6[nH]c(Br)c(c56)C[C@H]4N(C)C3)(C(C)C)C(=O)N12", "values": [{"measurement": "Potency", "setting": "[4]", "result": "inactive"}, {"measurement": "Potency", "setting": "[5]", "result": "inactive"}, {"measurement": "Potency", "setting": "[6]", "result": "inactive"}]}
{"smiles": "CNCCC(Oc1ccccc1C)c1ccccc1", "note": "(configuration not stated)", "values": [{"measurement": "outcome", "setting": "[3]", "result": "inactive"}]}
{"smiles": "Nc1cc(Cl)c(NC2=NCCN2)c(Cl)c1", "values": [{"measurement": "outcome", "setting": "[3]", "result": "inactive"}]}
{"smiles": "CC1(C)CCC(NC(=O)[C@@H](N)CCC(=O)O)CC1", "values": [{"measurement": "outcome", "setting": "[3]", "result": "inactive"}]}
{"smiles": "CCCCC(CC)CN=C(N)NC(N)=NCCCCCCN=C(N)NC(N)=NCC(CC)CCCC", "note": "(configuration not stated)", "values": [{"measurement": "Potency", "setting": "[8]", "result": "39.8 µM (active)"}, {"measurement": "Potency", "setting": "[5]", "result": "29.4 µM (active)"}, {"measurement": "Potency", "setting": "[6]", "result": "13.1 µM (active)"}, {"measurement": "Potency", "setting": "[7]", "result": "3.7 µM (active)"}]}
{"smiles": "Oc1c(Cl)cc(Cl)cc1Sc1cc(Cl)cc(Cl)c1O", "values": [{"measurement": "Potency", "setting": "[4]", "result": "7.08 µM (active)"}, {"measurement": "outcome", "setting": "[9]", "result": "inactive"}, {"measurement": "Potency", "setting": "[8]", "result": "200 µM (active)"}, {"measurement": "Potency", "setting": "[7]", "result": "inactive"}]}
{"smiles": "CCCn1c(=O)[nH]c(=O)c2[nH]cnc21", "values": [{"measurement": "outcome", "setting": "[3]", "result": "inactive"}]}
{"smiles": "C[N+]1(CCCCC[N+]2(C)CCCC2)CCCC1", "values": [{"measurement": "outcome", "setting": "[3]", "result": "inactive"}]}
{"smiles": "C[C@@H]1C(=O)NC2=Nc3cccc(Cl)c3CN21", "values": [{"measurement": "outcome", "setting": "[3]", "result": "inactive"}]}
{"smiles": "O=C1CCC(c2ccc(-n3ccnc3)cc2)=NN1", "values": [{"measurement": "outcome", "setting": "[3]", "result": "inactive"}]}
{"smiles": "CC(=O)O[C@H]1C[C@@H]2CC[C@@H]3[C@H](CC[C@@]4(C)[C@H]3C[C@H]([N+]3(C)CCCCC3)[C@@H]4OC(C)=O)[C@@]2(C)C[C@@H]1[N+]1(C)CCCCC1", "values": [{"measurement": "outcome", "setting": "[3]", "result": "inactive"}]}
